Where “and” joins values, the source holds several entries; their conditions need not be identical. Equal entries are not always repeated. Records with an inconclusive call do not appear. Where a call stands in place of a potency, no number is given. A structure can be active in one record and inactive in another. Calls of active or inactive are those of the source. Unless noted, calls come from the whole dose curve; as a rule, active = well fitted curve in the direction sought with a large enough effect in the repeat runs; inconclusive = weak or mixed curves; inactive = no such curve, though single readings can be large; an effect the other way counts as inactive or inconclusive.
Columns and labels:
[1] = qHTS assay to identify small molecule agonists of the hypoxia (HIF-1) signaling pathway - cell viability counter screen (AID 1224844; calls by dose curve; note: nearly all actives have a fitted effect of over 50% in size; note: potency is the fitted concentration of half-maximal effect)
Summary of the method: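 Cytotoxicity was measured in parallel with the HRE-driven beta-lactamase readout: after 17 hrs of compound exposure at 37C, HRE-bla ME-180 cells received CellTiter-Glo and luminescence was recorded 30 min later.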

[2] = qHTS assay to identify small molecule agonists of H2AX (AID 1224845; active = well fitted activation curve with a large enough effect in the signal ratio in the repeat runs, not every such curve was filed as active; the % refers to the signal ratio)
Summary of the method: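 Wild-type CHO-K1 cells, plated overnight, exposed 3hr at 37C to 15 concentrations (0.76% DMSO final). Lysed, then HTRF anti-pH2AX (S139) cryptate and anti-H2AX-d2 antibodies, 24 hr room temperature; 665/620 nm emission read.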

[3] = qHTS assay to identify small molecule agonists of the hypoxia (HIF-1) signaling pathway (AID 1224846; active = well fitted activation curve with a large enough effect in the signal ratio in the repeat runs, not every such curve was filed as active; the % refers to the signal ratio)
Summary of the method: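 Compounds from the Tox21 10K library, dissolved in DMSO, are tested for induction of a hypoxia response element–controlled beta-lactamase reporter in ME-180 cells. Exposure lasts 17 hrs at 37C after a 5 hr settling period, followed by CCF4-AM FRET substrate.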

[4] = qHTS assay to identify small molecule agonists of H2AX - cell viability counter screen (AID 1224847; calls by dose curve; note: top concentration of the series differs between compounds; nearly all actives have a fitted effect of over 30% in size)
Summary of the method: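 Wild-type CHO-K1 cells (10% FBS medium) were plated overnight at 37C, exposed to compounds at 15 concentrations for 3 hr at 37C (0.76% DMSO final), and viability was read as CellTiter-Glo luminescence after 30 min at room temperature.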

[5] = qHTS RealTime-Glo MT Cell Viability Assay in HEK293 cells - 32 hour (AID 1224868); note: top concentration of the series differs between compounds; nearly all actives have a fitted effect of over 50% in size
Summary of the method: (§1)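 Luminescence generated by NanoLuc from substrate produced by living HEK293 cells served as the viability signal. Each value reflects the reading at its stated time point during continuous 40 h compound exposure at 37 C.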

[6] = qHTS RealTime-Glo MT Cell Viability Assay in HepG2 cells - 40 hour (AID 1224870); note: nearly all actives have a fitted effect of over 50% in size
Summary of the method: (§2)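 HepG2 cells (600/well) mixed with RealTime-Glo MT reagent, settled 5 h at 37 C/5% CO2 before compound addition. Nonlytic NanoLuc luminescence from viable-cell prosubstrate reduction read repeatedly during 40 h treatment at 37 C.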

[7] = A CellTox Green Cytotoxicity Assay to monitor cytotoxicity in HEK293 cells - 40 hour (AID 1224871); note: nearly all actives have a fitted effect of over 45% in size
Summary of the method: (§3)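 Cells (HEK293, 600/well) and dye reagent are dispensed together. After 5 h at 37 C, 23 nL compound is pinned in. Plates stay at 37 C for 40 h with fluorescence read at 0h, 8h, 16h, 24h, 32h and 40h.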

[8] = qHTS RealTime-Glo MT Cell Viability Assay in HEK293 cells - 16 hour (AID 1224872); note: top concentration of the series differs between compounds; nearly all actives have a fitted effect of over 50% in size
Summary of the method: as §1

[9] = qHTS RealTime-Glo MT Cell Viability Assay in HepG2 cells - 8 hour (AID 1224873); note: nearly all actives have a fitted effect of over 55% in size
Summary of the method: as §2

[10] = qHTS RealTime-Glo MT Cell Viability Assay in HEK293 cells - 40 hour (AID 1224874); conditions: RealTime-Glo luminescence; max response: stronger effect = lower value; note: nearly all actives have a fitted effect of over 50% in size
Summary of the method: (§4)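 Real-time viability in HEK293: signal arises when living cells convert a prosubstrate for NanoLuc in the medium, so luminescence tracks viable cell number. Compound (23 nL, DMSO) added 5 h post-seeding; kinetic reads at 0–40 h, 37 C.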

[11] = A CellTox Green Cytotoxicity Assay to monitor cytotoxicity in HEK293 cells - 24 hour (AID 1224875); note: series mostly up to about 77 µM; nearly all actives have a fitted effect of over 45% in size
Summary of the method: as §3

[12] = A CellTox Green Cytotoxicity Assay to monitor cytotoxicity in HepG2 cells - 16 hour (AID 1224876); note: nearly all actives have a fitted effect of over 45% in size
Summary of the method: (§5)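 Cells and non-lytic dye reagent are dispensed together (600 HepG2 cells/well) and incubated 5 h before DMSO compound transfer. Kinetic fluorescence is then recorded in the same wells during 40 h at 37 C.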

[13] = qHTS RealTime-Glo MT Cell Viability Assay in HepG2 cells - 32 hour (AID 1224877); note: nearly all actives have a fitted effect of over 55% in size
Summary of the method: (§6)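 Tox21 10K library screened in qHTS format on HepG2 cells carrying RealTime-Glo reagents. Compounds were added after a 5 h preincubation, and the luminescent signal from continuous culture was measured repeatedly during 40 h treatment.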

[14] = A CellTox Green Cytotoxicity Assay to monitor cytotoxicity in HepG2 cells - 24 hour (AID 1224878); note: nearly all actives have a fitted effect of over 45% in size; note: potency is the fitted concentration of half-maximal effect
Summary of the method: as §5

[15] = A CellTox Green Cytotoxicity Assay to monitor cytotoxicity in HepG2 cells - 40 hour (AID 1224879); note: nearly all actives have a fitted effect of over 40% in size
Summary of the method: as §5

[16] = qHTS RealTime-Glo MT Cell Viability Assay in HEK293 cells - 0 hour (AID 1224880)
Summary of the method: as §4

[17] = A CellTox Green Cytotoxicity Assay to monitor cytotoxicity in HEK293 cells - 0 hour (AID 1224869); note: nearly all actives have a fitted effect of over 50% in size
Summary of the method: as §3

[18] = qHTS RealTime-Glo MT Cell Viability Assay in HepG2 cells - 24 hour (AID 1224867); note: nearly all actives have a fitted effect of over 50% in size
Summary of the method: as §6

| Structure (SMILES) | Potency [1] | Potency [2] | outcome [3] | Potency [4] | Potency [5] | Potency [6] | Potency [7] | Potency [8] | Potency [9] | max response [10] | Potency [11] | Potency [12] | Potency [13] | Potency [14] | Potency [15] | outcome [16] | Potency [17] | Potency [18] |
| --- | --- | --- | --- | --- | --- | --- | --- | --- | --- | --- | --- | --- | --- | --- | --- | --- | --- | --- |
| O=CC=O | inactive | inactive | inactive | inactive | inactive | inactive | inactive | inactive | inactive | 2.31% (inactive) | inactive | inactive | inactive | inactive | inactive | inactive | – | – |
| FC(Cl)(Cl)C(F)(Cl)Cl | inactive | inactive | inactive | inactive | inactive | inactive | inactive | – | inactive | -10.6% (inactive) | inactive | inactive | inactive | inactive | inactive | inactive | inactive | – |
| CCC(=O)O[C@@H]1C=C2CCC3C(CCC4(C)C3CC[C@@H]4OC(=O)CC)C2CC1 (stereo not given in full) | inactive | inactive | inactive | inactive | inactive | inactive | – | inactive | inactive | -21.1% (inactive) | inactive | inactive | inactive | inactive | inactive | inactive | inactive | inactive |
| CCCC[P+](CC)(CCCC)CCCC (tested in a mixture with another compound) | inactive | inactive | inactive | inactive | – | inactive | inactive | – | inactive | – | – | inactive | – | inactive | inactive | inactive | inactive | inactive |
| O=C(O)c1cc(I)cc(I)c1I | inactive | inactive | inactive | inactive | inactive | inactive | inactive | – | inactive | -4.51% (inactive) | inactive | inactive | inactive | inactive | – | inactive | inactive | inactive |
| CCC1CCC(=O)O1 (stereo not given) | inactive | inactive | inactive | inactive | inactive | inactive | inactive | inactive | inactive | 8.21% (inactive) | inactive | inactive | – | inactive | inactive | inactive | – | – |
| C[N+](C)(C)CC1CO1 (stereo not given) | inactive | inactive | inactive | inactive | inactive | inactive | inactive | inactive | inactive | 5.73% (inactive) | inactive | inactive | inactive | inactive | inactive | inactive | inactive | – |
| OCC1CO1 (stereo not given) | inactive | inactive | inactive | inactive | inactive | inactive | inactive | inactive | inactive | 0.843% (inactive) and 1.08% (inactive) | inactive | – | – | 44.4 µM (active) | – | inactive | – | inactive |
| CC(Oc1cc(Cl)c(Cl)cc1Cl)C(=O)O (stereo not given) | inactive | inactive | inactive | inactive | inactive | inactive | inactive | – | inactive | 3.67% (inactive) | inactive | inactive | inactive | inactive | inactive | inactive | – | inactive |
| CC(C)(c1ccccc1)c1cc(-n2nc3ccccc3n2)c(O)c(C(C)(C)c2ccccc2)c1 | inactive | inactive | inactive | inactive | inactive | inactive | inactive | inactive | inactive | 12.9% (inactive) | inactive | inactive | inactive | inactive | inactive | inactive | – | – |
| CCOP(=O)(O)C(N)=O | inactive | inactive | inactive | inactive | inactive | inactive | inactive | inactive | inactive | 20.4% (inactive) | inactive | inactive | inactive | inactive | inactive | inactive | – | inactive |
| NC(=O)CF | inactive | inactive | inactive | inactive | inactive | inactive | inactive | – | inactive | -4.69% (inactive) | inactive | inactive | – | inactive | inactive | inactive | inactive | inactive |
| C#CC(O)(C=CCl)CC (stereo not given) | inactive | inactive | inactive | inactive | inactive | inactive | inactive | – | inactive | 10.1% (inactive) | inactive | inactive | – | inactive | inactive | inactive | inactive | inactive |
| Nc1cccc2ccccc12 | inactive | inactive | inactive | inactive | inactive | inactive | inactive | inactive | inactive | -9.7% (inactive) and -1.99% (inactive) | inactive | inactive | inactive | inactive | inactive | inactive | – | inactive |
| CCCBr | inactive | inactive | inactive | inactive | inactive | inactive | inactive | inactive | inactive | -3.27% (inactive) | inactive | inactive | inactive | inactive | inactive | inactive | – | – |
| O=C(O)C(Cl)(Cl)Br | inactive | inactive | inactive | inactive | inactive | inactive | inactive | – | inactive | 0.585% (inactive) | – | inactive | inactive | inactive | – | inactive | inactive | inactive |
| OC[P+](CO)(CO)CO | 44.2 µM (active) and inactive | inactive | inactive | inactive | inactive | inactive | inactive | – | inactive | 5.15% (inactive) and -10.7% (inactive) | inactive | inactive | inactive | inactive | inactive | inactive | inactive | inactive |

From PubChem BioAssay (Tox21)
